# Assay outcomes deposited in PubChem by several laboratories.
# HGIII-sPLA2 inh: human group III sPLA2 inhibitors, primary screen, biochemical, QFRET, BODIPY PC-A2 liposome substrate; Group 3 secretory phospholipase A2 (Homo sapiens), Q9NZ20; QFRET BODIPY PC-A2 liposome hydrolysis, fluorescence; inhibition, % at 12.2 µM; hit rate 0.56% among 370,000; AID 743126, 2013;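 active = inhibition above mean plus 3 SD of compounds lying within the high and low control bounds, cut at about 19% in these data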;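 note: 0% = median of test compound wells and 100% = no enzyme DMSO wells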
# ADAM10 inh: human ADAM10 inhibitors, primary screen, biochemical, QFRET, HTS | inhibition, % at 7 µM | hit rate 0.62% among 370,000 | recombinant ADAM10, EDANS/DABCYL FRET peptide cleavage, 3 h | Disintegrin and metalloproteinase domain-containing protein 10 (Homo sapiens), O14672 | AID 720582, 2013;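 active = inhibition above a per-campaign cutoff equal to the mean of compounds falling between control-based bounds plus 3 SD, cut at about 20% in these data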;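 note: 0% = DMSO wells while the 100% control is not disclosed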
# Target sequence (O14672 214-748 limits assumed): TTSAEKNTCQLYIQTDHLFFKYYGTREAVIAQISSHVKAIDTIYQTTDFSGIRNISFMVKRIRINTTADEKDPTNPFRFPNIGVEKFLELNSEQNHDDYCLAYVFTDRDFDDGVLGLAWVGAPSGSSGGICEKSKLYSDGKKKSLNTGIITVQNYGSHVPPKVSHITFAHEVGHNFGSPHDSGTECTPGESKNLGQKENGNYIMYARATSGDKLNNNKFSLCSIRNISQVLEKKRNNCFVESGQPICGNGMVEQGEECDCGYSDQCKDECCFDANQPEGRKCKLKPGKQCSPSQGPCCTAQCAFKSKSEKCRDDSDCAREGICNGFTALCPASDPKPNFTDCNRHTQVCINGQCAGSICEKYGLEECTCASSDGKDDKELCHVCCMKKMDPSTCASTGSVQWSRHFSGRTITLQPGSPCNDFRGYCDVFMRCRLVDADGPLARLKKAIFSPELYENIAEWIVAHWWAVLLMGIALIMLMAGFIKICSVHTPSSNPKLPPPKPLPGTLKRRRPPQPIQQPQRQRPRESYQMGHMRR
# KLK7 zymogen act: proKLK7 zymogen activators, primary screen, biochemical, fluorescence intensity; Kallikrein-7 (Homo sapiens), P49862; purified proKLK7, EDANS-DABCYL substrate fluorescence; 100% is mature enzyme control, 0% vehicle; activation, % at 7 µM; hit rate 0.9% among 370,000; AID 652039, 2013;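 active = activation above the mean of all tested compounds plus 3 SD, computed per campaign excluding outliers beyond control limits, cut at about 13% in these data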
# NRP1-CendR mod: modulators of CendR peptide binding to NRP-1, primary screen, biochemical, fluorescence polarization, uHTS; FAM-RPARPAR peptide binding to NRP-1; inhibition, % at 25 µM; hit rate 0.85% among 360,000; AID 602438, 2012;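 active = inhibition or corrected inhibition above about 18%, plus a signal ratio from 0.5 to 1.5, limit read from the data, passing the limit was not always enough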
# ADAM17 inh: ADAM17 inhibitors, primary screen, biochemical, QFRET. Disintegrin and metalloproteinase domain-containing protein 17 (Homo sapiens), P78536. recombinant ADAM17, EDANS/DABCYL FRET peptide cleavage. inhibition, % at 6.95 µM. hit rate 0.83% among 370,000;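 active = inhibition above the mean of compounds lying between control limits plus 3 SD, set per campaign, cut at about 8.5% in these data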;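 note: 0% = DMSO-only wells as the low control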
# ADAM10 ctr: ADAM10 inhibitors, counter-screen for ADAM17 exosite inhibitor project, biochemical, FRET, human ADAM10; recombinant ADAM10, EDANS/DABCYL FRET peptide cleavage, 3 h; shares compounds with ADAM17 inh; hit rate 47% among 2,900; inhibition, % at 6.95 µM;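 active = mean inhibition over the triplicate runs exceeds the activity threshold set in the earlier primary screen, cut at about 20% in these data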;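 note: 0% = DMSO wells and 100% = marimastat wells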
# ADAM17 confirm: ADAM17 inhibitors, hit retest, confirmation, biochemical, QFRET peptide cleavage | AID 743257, 2014 | inhibition, % at 6.95 µM | hit rate 65% among 2,900 | recombinant ADAM17, EDANS/DABCYL QFRET peptide cleavage | shares compounds with ADAM17 inh;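 active = mean inhibition across replicates above the hit cutoff set in the primary screen, cut at about 8.5% in these data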;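 note: 0% = DMSO wells and 100% = marimastat wells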
# hGIII sPLA2 conf: human group III sPLA2 inhibitors, confirmation, biochemical, QFRET, triplicate; shares compounds with HGIII-sPLA2 inh; recombinant hGIII-sPLA2, BODIPY PC-A2 QFRET fluorescence; inhibition, % at 12.2 µM; hit rate 34% among 2,000;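 active = mean inhibition across triplicates above the hit cutoff set in the earlier primary screen, cut at about 19% in these data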;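 note: 0% = enzyme with DMSO and 100% = DMSO wells lacking enzyme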
# 535nm interf: 535nm fluorescence optical interference, confirmation, artefact control for HGIII-sPLA2 inhibitor project, biochemical, QFRET; shares compounds with HGIII-sPLA2 inh; BODIPY FL product fluorescence interference; inhibition, % at 12.2 µM; hit rate 8.5% among 2,000; AID 743282, 2014;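 active = average inhibition above the solvent-only control mean plus 3 SD, cut at about 6% in these data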;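 note: 0% = DMSO with substrate plus product and 100% = DMSO with substrate alone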
# Starred values were filed as active, the others as inactive; · = no result given. The list is not random: actives were taken first. Their share in the collection is about 3.4%.
SMILES,HGIII-sPLA2 inh,ADAM10 inh,KLK7 zymogen act,NRP1-CendR mod,ADAM17 inh,ADAM10 ctr,ADAM17 confirm,others
COc1ccc(CC(=O)Nc2ccc(S(=O)(=O)N3CCOCC3)cc2)cc1,-8,-3,0,8,-7,·,·,
Cc1cc(Nc2cccc(Br)c2)cc(=O)n1-c1cccc(Br)c1,0,-1,0,·,3,·,·,
CCCOc1ccc(F)cc1-c1cc(C(=O)NCc2cc(C(F)(F)F)cc(C(F)(F)F)c2)[nH]n1,·,·,·,-7,·,·,·,
CN(Cc1ccccc1)S(=O)(=O)c1ccc(NC(=O)C2CCCO2)cc1 (centres undefined),23*,0,0,6,8.9*,-5,-1,hGIII sPLA2 conf=-5;535nm interf=-14
CCOC(=O)[C@]12CCCC=C1N(Cc1ccc(OC)cc1)C(=O)[C@@H]2CC(=O)NCc1ccc(OC)c(OC)c1,-8,6,0,·,-2,·,·,
COc1ccc(NCC(=O)Nc2ccc(Br)cc2F)c(OC)c1,22*,5,0,-12,10*,27*,9.3*,hGIII sPLA2 conf=23*;535nm interf=4
Cc1ccc(CSc2nnc(-c3cc(-c4ccc(F)cc4)n[nH]3)n2N)cc1,5,-7,0,·,2,·,·,
Cc1cc(C)cc(NC(=O)C2(C(=O)C3CC3)CC(c3ccccc3C(F)(F)F)=NO2)c1 (centres undefined),-2,12,0,·,7,·,·,
Cc1ccc(-n2c(SCC(=O)NNC(=S)Nc3ccccc3)nc3ccccc3c2=O)cc1,30*,13,0,9,12*,37*,11*,hGIII sPLA2 conf=26*;535nm interf=2
CC(C)C1Nc2c(O)cc(Cl)c([N+](=O)[O-])c2C2C=CCC21 (centres undefined),19*,19,0,23,15*,21*,14*,hGIII sPLA2 conf=13;535nm interf=10*
CSc1nc2ccc(NS(=O)(=O)c3cccc(Cl)c3Cl)cc2s1,-56,20,1,9,9.7*,14,10*,
Cc1ccc(S(=O)(=O)CNC(=S)c2ccc3ccccc3c2)cc1,20*,15,0,3,9.5*,65*,37*,hGIII sPLA2 conf=24*;535nm interf=0
c1ccc(CCn2nnc(-c3ccc(N4CCOCC4)cc3)n2)cc1,8,14,0,·,0,·,·,
COC(=O)[C@]12C[C@H](CC(=O)N3CCC(c4ccccc4)CC3)C(=O)N(Cc3ccc4c(c3)OCO4)C1=C[C@H](COCc1ccccc1)O[C@@H]2C,-3,6,0,·,5,·,·,
CCC(C)c1ccc(C(C)NC(=S)NCc2ccc(F)cc2)cc1 (centres undefined),4,4,0,7,6,·,·,
COc1cc(NC(=O)Cn2nnc(-c3ccccc3N)n2)cc(OC)c1,-41,18,-1,-7,9.6*,0,1,
O=C(/C=C/c1ccccc1O)c1ccccc1,2,-35,0,2,-11,·,·,
CSc1ncccc1C(=O)N(C)CC(=O)Nc1ccc(Cl)c(C(F)(F)F)c1,3,-4,0,20,0,·,·,
O=C(Nc1ccc([N+](=O)[O-])cc1)Nn1cnnc1,1,6,0,12,10*,5,8,
COC(=O)[C@]12C[C@H](CC(=O)NCc3ccc(OC)c(OC)c3)C(=O)N(Cc3ccco3)C1=C[C@H](COCc1ccccc1)O[C@@H]2C,-7,-6,0,·,-3,·,·,
CCOC(=O)c1cc2sccc2n1CC(=O)OC,-1,-5,0,-15,-3,·,·,
CCN(CC)S(=O)(=O)c1ccc(N=Nc2c(C)[nH]n(C(N)=S)c2=O)cc1,-18,9,0,7,12*,8,3,
COc1cc(C(c2c(C)[nH][nH]c2=O)c2c(C)[nH][nH]c2=O)ccc1OC(=O)c1cccc([N+](=O)[O-])c1,-48,11,0,5,2,·,·,
CC(C)(C(=O)N1CCC1(C)C(=O)NC1Cc2ccccc2C1)c1ccccc1 (centres undefined),-7,-6,0,3,-2,·,·,
O=C(CN1CCOCC1)Nc1ccccc1F,3,7,0,19,9.1*,-2,-1,
SMILES,HGIII-sPLA2 inh,ADAM10 inh,KLK7 zymogen act,NRP1-CendR mod,ADAM17 inh,ADAM10 ctr,ADAM17 confirm,others
O=C(COc1cccc2ccccc12)Nc1ccc(Cl)cc1C(=O)O,-40,5,1,-6,-1,·,·,
COc1ccc2nc(Nc3ccc4c(c3)OCO4)sc2c1,86*,17,0,-3,9.8*,8,7,hGIII sPLA2 conf=-1;535nm interf=2
Cc1cccc(NCC(=O)NNC(=S)Nc2ccccc2)c1,23*,14,1,2,12*,13,5,hGIII sPLA2 conf=15;535nm interf=0
O=C(CN1C(=O)NC2(CCCCC2)C1=O)Nc1ccc2c(c1)OCCCO2,-1,1,0,-2,11*,4,2,
COc1ccc(C)cc1N(C(=O)c1ccccc1)c1nc2ccccc2s1,-1,9,-1,-17,9.9*,26*,18*,
COc1cccc(NC(=O)CN(C)C(=O)CC2Sc3ccccc3NC2=O)c1 (centres undefined),2,-7,0,11,-1,·,·,
C[C@H](CO)N1C[C@H](C)[C@@H](CN(C)Cc2ccncc2)Oc2c(NC(=O)CCC(F)(F)F)cccc2C1=O,-5,-2,0,6,0,·,·,
CCOc1ccc(N=C2SC(C(=O)Nc3ccccc3C#N)C(N)=C2C(=O)Nc2ccc(Cl)cc2)cc1 (centres undefined),-10,16,-1,-5,9.4*,21*,16*,
